“And” between values parts separate entries of the source, which are not always exact repeats. Equal entries are not always repeated. This is part of a sample that, as a whole, favours compounds with a hit. Of some 83,000 tested, about 20% had one in any assay.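 Cells were grown in 96-well plates and exposed to the test compound at a single concentration for 48 hours; results are reported as percent growth, with values below 10 considered active.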 Where a structure was tested more than once in an assay, its records may differ in their call. The source made the active and inactive calls.

The test concerns MDA-MB-468 breast. The test can be described thus: NCI-60 one-dose screen, 48 h (100 = growth as untreated, 0 = no growth, -100 = all killed). Particulars: 10 µM unless noted.
For `O=S(Cc1ccccc1)/C(=C/NC(=S)Nc1ccccc1)c1ccccc1` (centres undefined), the growth is 108% (inactive).
With `Oc1ccc(CSc2nnc(-c3ccncc3)n2-c2ccccc2)c2cccnc12`, the growth is 14.2% (inactive).
As to `CCN(CC)CCCOc1ccc2c(c1)O/C(=C\c1cccc(OC)c1)C2=O`, the growth was 79.8% (inactive).
For the compound `C=C(C(N)=O)C(N)C(=O)O` (centres undefined), the growth is 121% (inactive).
Turning to `COc1cc(NS(C)(=O)=O)ccc1Nc1c2ccccc2nc2ccccc12`, the growth is -3.7% (active) and -17.8% (active).
For the compound `CC1CCC(n2cnc3c(Cl)ncnc32)O1` (centres undefined), the growth was 96.3% (inactive).
Take `CCn1cc(C(=O)O)c(=O)c2cc(F)c(N3CCN(S(=O)(=O)c4ccc(OC)c(OC)c4)CC3)cc21`: the growth was 100% (inactive).
`C=C1C(=O)O[C@H]2[C@H]1CC/C(COC(=O)NCc1cc(OC)cc(OC)c1)=C\CC[C@@]1(C)O[C@@H]21`: the growth is 10.2% (inactive).
In the case of `c1csc(-c2ccc(CNc3c4ccccc4nc4ccccc34)cc2)c1`, the growth was -72.5% (active).
As for `CCCCC(=O)OC1CCCCC1C` (centres undefined), the growth is 86.6% (inactive).
With `COc1cc(NC(=O)CCSc2nc3ccccc3c(=O)n2Cc2ccccc2)cc(OC)c1OC`, the growth is 93.3% (inactive).
As to `COc1ccc(-c2c(NC(=O)Nc3ccc(Cl)c(C(F)(F)F)c3)cnn2-c2ccc(S(N)(=O)=O)cc2)cc1`, the growth was 26.7% (inactive).
With `COc1cc(-c2nc(N=Nc3c(O)[nH]c4ccc(Br)cc34)[nH]c(=O)c2C#N)cc(OC)c1OC`, the growth is 103% (inactive).
In the case of `CCOC(=O)c1cc2c(n1Cc1cccc(OC)c1)-c1oncc1CC2` it was -2.28% (active); in that of `CN(C)CCCN=c1cc2c(=O)n(CCCN(C)C)c(=O)c3c(NCCCN(C)C)cc4c(O)n(CCCN(C)C)c(=O)c1c4c3-2`, -53.2% (active); in that of `COc1ccc(-c2nnc(COc3ccc(Cl)cc3Cl)o2)cc1OC`, 71.9% (inactive).
`CC/C(=C(/c1ccc(Cl)cc1)c1ccc(OCCN(C)C)cc1)c1ccc(Cl)cc1`: the growth was 50.7% (inactive).
In the case of `C=C1C(=O)O[C@@H]2/C=C(/C)C3=CC(=O)[C@@](C)(C[C@H](OC(=O)/C(C)=C\C)[C@@H]12)O3` it was -43.6% (active); in that of `COc1cc(NCC(=O)Nc2cc(Nc3ccc(C)cc3)ncn2)c(Cl)c(OC)c1Cl`, 105% (inactive); in that of `CCC(CCNc1cc(OC)cc2cccnc12)CN1C(=O)c2ccccc2C1=O` (centres undefined), 7.31% (active).
For the compound `C=CCOc1cccc(/C=C2\SC(=S)N(C3CC(=O)N(c4ccc(Br)cc4)C3=O)C2=O)c1` (centres undefined), the growth was 111% (inactive).
On to `CC(=O)N1CC(=O)NC1=S`, for which the growth is 95.9% (inactive).
As to `C[N+](C)(C)c1ccc(CC2c3ccccc3-c3ccccc32)cc1`, the growth was -24.1% (active).
As to `COc1ccc(-c2nc3sc(-c4ccccc4)cn3n2)cc1`, the growth is 18.7% (inactive).
In the case of `N#CC1=C(N)Oc2c(ccc3ccccc23)C1c1ccc([N+](=O)[O-])cc1` (centres undefined) it was 90% (inactive).
As to `CO[C@H](C(=O)[C@@H](O)[C@@H](C)O)[C@@H]1Cc2cc3cc(O[C@H]4C[C@@H](O[C@H]5C[C@@H](O)[C@H](O)C(C)O5)[C@H](O)C(C)O4)c(C)c(O)c3c(O)c2C(=O)[C@H]1O[C@H]1C[C@@H](O[C@H]2C[C@@H](O[C@H]3C[C@@H](OC)[C@H](O)C(C)O3)[C@@H](O)C(C)O2)C(O)(O)C(C)O1` (some centres undefined), the growth was -30.2% (active).
`CCC(=O)Nc1cc(Nc2cc(NC3CC3)n3ncc(C#N)c3n2)ccc1C`: the growth was 1.64% (active).
As for `COc1cc(/C=C/C(C)=O)ccc1O`, the growth is 100% (inactive) and 111% (inactive).
As to `CC1(C)CC(=O)C2=C(C1)N(c1ccc(OC(F)(F)F)cc1)C(N)=C(C#N)C2c1ccc(Cl)cc1` (centres undefined), the growth was 93.1% (inactive).
For the compound `COc1ccc(/C=C/c2c(C(=O)/C=C/c3ccccc3)c(C)nc3ccccc23)cc1`, the growth is 12.8% (inactive).
Regarding `COc1cc(C2C3=C(COC3=O)N(CCO)c3cc4c(cc32)OCO4)cc(OC)c1OC` (centres undefined), the growth was 0.559% (active).
Turning to `O=C(NC(=S)NNC(=S)NNc1ccccc1)c1ccccc1`, the growth is 83.7% (inactive).
Consider `CCOC(CN1CCN(CC(C)C(=O)c2ccccc2)CC1)c1ccccc1` (centres undefined), for which the growth was 87.2% (inactive).
For `Cc1[nH]n(-c2cccc(Cl)c2)c(=O)c1/C=C1\C=c2ccccc2=CC1=O`, the growth is 34.5% (inactive).
On to `Cc1cnc(SCc2ccc(Cl)cc2Cl)nc1Nc1ccc(Cl)c(Cl)c1`, for which the growth is 101% (inactive).
For the compound `COC(=O)c1cccc(NC2=C(Cl)C(=O)C(C)=C(C)C2=O)c1`, the growth is -62% (active).
For the compound `CCCCCc1c(C)[nH]c(/C=C2\N=C(c3ccc[nH]3)C=C2CC)c1C`, the growth was -92.1% (active).
In the case of `Cn1[nH]cc(/C=N/C(N)=O)c1=O` it was 119% (inactive).
With `O=C(CO)C(O)C(O)C(O)C(O)CO` (centres undefined), the growth was -18.1% (active) and 102% (inactive).

Values taken from PubChem BioAssay (NCI).
